Screening data from PubChem BioAssay.
Rows were chosen to be rich in hits. Some 3.9% of all compounds tested hit in one or more screens of this group.
USP2a inh: USP2a (human) protease inhibition | USP2 core, Ub-CHOP2 coupled fluorogenic reporter, 485/531 | 330,000 compounds, 0.01% hits | Potency, µM (series often up to 38.3 µM), inactives show at the top dose activity change, negative = inhibition, most hits filed as inhibitors | AID 463254;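 further: potency means the concentration at half of the fitted maximal effect; plate controls were DMSO wells for no effect and full inhibition by NEM control for full effect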
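USP2 core (10nM final) preincubated 30min RT with compound in 20mM Tris-HCl pH 8.0, 2mM CaCl2, 2mM beta-mercaptoethanol, 0.05% CHAPS; 25nM Ub-CHOP2 plus 25nM reporter substrate added, fluorescence (Ex485/Em531) read after 60min.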
D1 ag: agonists of human D1 dopamine receptor; activation, % at 2 µM; 360,000 compounds, 1% hits; HEK293 T-REx D1 cells, calcium flux, agonist mode; P21728; in the data active means activation above about 30%; further: 0% is about no effect
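Tetracycline-induced HEK293 TREx D1 cells, force-coupled to calcium signalling, were dye-loaded with a no-wash calcium kit. Compound was pin-added after a 10 s baseline. Fluorescence was read kinetically at 1 cycle/s for 180 s, with calcium rises flagged as agonism.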
D1 potentiator: human D1 dopamine receptor positive modulation. 360,000 compounds, 0.036% hits. AID 504651. HEK293 TREx D1 cells, calcium flux, dopamine EC20 potentiation. potentiation, % at 10 µM. P21728; in the data active means potentiation above about 30%; further: 0% is about no effect
Eya2 inh: Eya2 (human) phosphatase inhibition; O00167; recombinant Eya2, OMFP fluorescence dephosphorylation (OMFP is methylfluorescein phosphate); Potency, µM (top dose mostly 76.9 µM), for the others: at the highest dose activity, negative = inhibition, actives largely listed as inhibitors; 330,000 compounds, 0.006% hits; further: potency means the concentration at half of the fitted maximal effect; on the % scale 0 is the no-effect control and ±100 the full control effect
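Eya2 (0.2 uM) preincubated 10 min at ambient with compound, then OMFP substrate added at 50 uM; 10 min reaction in 50 mM HEPES pH 7.5, 50 mM NaCl, 5 uM MgCl2, 0.05% BSA, 1 mM DTT. Fluorescence read at Ex 485/Em 525 nm.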
D1 antagonist: antagonists of human D1 dopamine receptor; HEK293 TREx D1 cells, calcium flux, dopamine EC80; stronger effect = lower value; activity change, negative = inhibition, % at 10 µM; 360,000 compounds, 3.2% hits; AID 504652; in the data active means activity change below about -30%; further: on the % scale 0 is the no-effect control and ±100 the full control effect
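HEK293 T-REx cells expressing inducible, force-coupled D1 receptor; no-wash Ca dye, 30–90 min RT. Cmpd → 180 s read at 1 Hz → EC80 DA → 180 s read.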
GALK inhibitor: galactokinase (human) inhibition | P51570 | Purified GALK, Kinase-Glo residual ATP luminescence | Potency, µM (doses to about 57.5 µM), for the others: at the highest dose activity change, negative = inhibition, hits mostly inhibitors | 270,000 compounds, 0.007% hits | AID 1868; further: potency means the concentration at half of the fitted maximal effect; on the % scale 0 is the no-effect control and ±100 the full control effect
Target sequence (P51570 whole entry, looked up): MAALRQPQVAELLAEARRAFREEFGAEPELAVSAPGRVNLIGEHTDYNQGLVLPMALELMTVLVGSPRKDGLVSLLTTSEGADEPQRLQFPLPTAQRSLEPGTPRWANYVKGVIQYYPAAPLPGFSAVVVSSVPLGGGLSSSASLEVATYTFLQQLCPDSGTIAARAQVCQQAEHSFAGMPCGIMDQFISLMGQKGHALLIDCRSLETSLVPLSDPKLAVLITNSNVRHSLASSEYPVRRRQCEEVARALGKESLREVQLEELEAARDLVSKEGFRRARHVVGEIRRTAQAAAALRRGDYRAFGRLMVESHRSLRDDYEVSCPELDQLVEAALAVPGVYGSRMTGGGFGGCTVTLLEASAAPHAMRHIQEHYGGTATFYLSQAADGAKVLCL
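Galactose (100 uM) and ATP (35 uM) were turned over by 5 nM GALK for 1 h at RT. Kinase-Glo Plus then converted the remaining ATP into a luminescent signal.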
The depositor's hits bear a star; u = inconclusive; x = no result shown; ! = not active in a repeat. Unless noted, the call rests on the fitted dose curve; in most records, active means well fitted inhibition curve with a large enough effect; inconclusive means small, poorly fitted or top-dose-only effect, or effect the other way; inactive means flat fitted curve, though single readings scatter.

SMILES	USP2a inh	D1 ag	D1 potentiator	Eya2 inh	D1 antagonist	GALK inhibitor
CCCC(=O)N1CCN(c2ccc(NC(=O)c3cc4ccccc4o3)cc2Cl)CC1	-2%	11	-9	-14%	-47*	1%
O=C(CCn1ccc2cc(S(=O)(=O)N3CCCC3)ccc21)NCc1ccccc1Cl	x	7	-2	x	-15	x
Cc1cccc(C(=O)Nc2nc(-c3ccc(Br)cc3)ns2)c1	x	0	0	x	-4	x
O=[N+]([O-])c1ccc(N2CCOCC2)cc1O	6%	6	-7	5%	0	x
CCOc1ccccc1CNC(=O)c1ccc(NC(=O)N2CC(C)Sc3ccccc32)cc1 (stereo not drawn)	x	3	-2	x	6	x
Cc1cc(C(F)(F)F)n2ncc(C(=O)O)c2n1	3%	4	x	-20%	-31*	1%
COCCNC(=S)N1CCN(c2nc(-c3ccc(F)cc3)cs2)CC1	-1%	3	-16	3%	-34*	-5%
CC(C)(C)C(=O)NC(NC(=O)C(C)(C)C)c1ccc([N+](=O)[O-])cc1	5%	0	-2	2%	-32*	-1%
COc1ccc(NC(=S)Nc2cc(-c3ccccc3)[nH]n2)cc1Cl	-5%	2	-3	7%	-79*	1%
Cc1cc(S(=O)(=O)Nc2ccc(C(=O)O)cc2)c(C)c(S(=O)(=O)c2ccc(Cl)cc2)c1	x	-2	0	x	-2	x
Cc1ccc(C(=O)NC(=S)NNC(=O)c2ccccc2O)cc1	3%	55*	-1	1%	-16	5%
CC(C)Oc1cccc(C(=O)NC(=S)Nc2cccnc2)c1	-1%	4	-3	2%	-11	1%
COc1ccccc1NC(=O)C1=C(C)Nc2nc(SCc3ccccc3)nn2C1c1ccccn1 (stereo not drawn)	x	0	2	x	9	x
CS(=O)(=O)c1ncc(Cl)c(C(=O)N2CCN(c3cccc(Cl)c3)CC2)n1	x	14	1	x	-50*	x
O=C(NC1CCCCCC1)C(=O)NC1CCCC1	2%	5	-1	-4%	-33*	4%
Cc1cc(C)c(Cn2c(=O)n(CCC(=O)NCc3ccc4c(c3)OCO4)c(=O)c3ccccc32)c(C)c1	x	-1	10	x	-24	x
COC(=O)CSc1cccc2c1C(=O)CC2c1ccccc1 (stereo not drawn)	0%	7	-5	-14%	-33*	2%
N/C(=N\S(=O)(=O)c1cc(C(F)(F)F)cc(C(F)(F)F)c1)c1ccc(Cl)cc1	-11%	1	-7	-24%	-77*	x
Cc1cc(/C=C(\C#N)C(=O)NCC2CCCO2)c(C)n1-c1ccc(Cl)cc1 (stereo not drawn)	-1%	3	-15	-9%	-35*	1%
COc1ccccc1CNC(=O)C(CC(C)C)NS(=O)(=O)c1ccc2c(c1)oc(=O)n2C (stereo not drawn)	5%	1	3	-5%	-32*!	1%
CCOC(=O)C1CCN(C(=O)c2cnn(-c3ccc(F)cc3)c2-n2cccc2)CC1	x	6	-2	x	-24	x
CCOC(=O)C1CCN(C(c2ccc(C)cc2)c2sc3nc(-c4ccco4)nn3c2O)CC1 (stereo not drawn)	x	-4	0	x	x	x
COC(=O)c1cc(=O)n(Cc2ccco2)c(=Nc2ccc(F)cc2)s1	2%	0	-2	-9%	-35*	1%
NC(=O)COc1ccc(C(=O)NCC2(N3CCOCC3)CCCCC2)cc1	0%	0	0	-6%	-32*	x
CCOc1ccccc1CNC(=O)c1ccc(Sc2ccc(Cl)cc2)c(NC(C)=O)c1	4%	3	-3	3%	-39*	0%
SMILES	USP2a inh	D1 ag	D1 potentiator	Eya2 inh	D1 antagonist	GALK inhibitor
CCOc1ccc(-c2c(C(=O)N/N=C/c3ccc(O)cc3)nnn2-c2nonc2N)cc1	0%	2	-20	-12%	40	1%
Cc1ccc(N/C(N)=N/c2nc(C)cc(N3CCCCC3)n2)c(C)c1	0%	16	-8	-27%	-99*	5%
CCN(CC)c1ccc(NC(=O)CN(C)S(=O)(=O)c2cccc3nsnc23)c(C)c1	x	1	-1	x	3	x
Nc1nonc1-n1nnc(C(=O)N/N=C/c2ccccc2)c1CSc1ccccc1	1%	4	-8	-12%	-23	x
N/C(CC(=O)NC1CCCCC1)=N\OCC(=O)Nc1ccc(Cl)c(Cl)c1	0%	5	-1	6%	-94*	7%
Cc1ccccc1Nc1ncnc2c1c(-c1ccccc1)cn2-c1ccc(F)cc1	x	-3	-3	x	-34*	x
CCCCOc1ccc(C(=O)Nc2ccc(N3CCN(C)CC3)cc2)cc1	5%	11	-16	-7%	-73*	-3%
COc1ccccc1CNC(=O)C(NS(=O)(=O)c1ccc2c(c1)CCN2C(C)=O)C(C)C (stereo not drawn)	x	-1	1	x	-28	x
Cc1ccc2nc(NC(=O)c3nc(SCc4ccccc4C)ncc3Cl)sc2c1	x	1	0	x	25	x
COc1ccccc1CN1C[C@@H]2C[C@@H](c3ccc4nsnc4c3)N3CCC[C@@]23C1=O	-7%	0	-4	-26%	-72*	3%
N=c1c2c(-c3ccccc3)c(-c3ccccc3)n(Cc3ccco3)c2ncn1Cc1ccco1	-1%	38*	-3	-12%	5	0%
O=C(NCc1ccc2c(c1)OCO2)c1ccc(NC(=O)C2CCCO2)cc1 (stereo not drawn)	-1%	-2	2	0%	-12	-2%
O=C(Nc1cccc(N2C(=O)C=CC2=O)c1)c1cccs1	-12%	10	-12	22%	-24	x
Cc1ccc(NC(=O)N2CCC(N3CCN(Cc4ccccc4)C(=O)C3=O)CC2)cc1Cl	x	1	-2	x	1	x
CCN(CC)CCCNC(=O)CCCn1c(=O)[nH]c2ccc(Br)cc2c1=O	x	0	3	x	-31*	x
COc1ccc(C(=O)NC2CC3CCCC(C2)N3Cc2ccccc2)cc1OC (stereo not drawn)	0%	2	-2	4%	-33*	-5%
Cc1cc2nc(/C(C#N)=C\c3ccc(-c4ccccc4C(=O)O)o3)[nH]c2cc1C	9%	82*	-4	u	-9	-21%
Cc1ccc(OCCCC(=O)Nc2ccc(Br)cc2)cc1	1%	5	-13	7%	-67*	0%
O=C(Nc1ccccc1)C1CCN(C(=O)c2ccco2)CC1	1%	1	-6	20%	-4	-1%
O=C(CCCN=C1NS(=O)(=O)c2ccccc21)OCC(=O)c1ccc(F)cc1	0%	56*	2	23%	-8	x
Cc1cc2c(s1)c1cnn(Cc3cccc(F)c3F)c(=O)c1n2C	x	1	5	x	-9	x
O=C(c1ccc(CS(=O)Cc2ccc(Cl)cc2)o1)N1CCN(c2cccc(Cl)c2)CC1 (stereo not drawn)	-2%	8	-7	-6%	-25	1%
Cc1cccc(C2CC(c3ccc(Br)cc3)Nc3nc(N)nn32)c1 (stereo not drawn)	-6%	3	3	2%	26	2%
